VHR inh abs: inhibitors of human VHR1 phosphatase (DUSP3) | AID 1654 | inhibition, % at 13.3 µM | recombinant VHR phosphatase, pNPP absorbance | 290,000 tested, 0.52% active | P51452; in the data active = inhibition above about 50%
Target sequence (P51452 whole entry, looked up): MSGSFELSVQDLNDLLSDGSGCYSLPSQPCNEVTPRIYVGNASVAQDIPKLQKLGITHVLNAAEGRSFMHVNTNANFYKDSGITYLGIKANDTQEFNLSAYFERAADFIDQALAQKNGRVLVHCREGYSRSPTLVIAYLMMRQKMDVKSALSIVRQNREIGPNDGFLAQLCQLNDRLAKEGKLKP
CCHF vOTU inh: blocks the CCHF virus ovarian tumor domain protease; CCHFV vOTU protease, Pep-AMC fluorescence; inhibition, % at 11.5 µM; 370,000 tested, 0.55% active; AID 651958; in the data active = inhibition above about 30%
PriA SSB inh: blocks PriA binding to SSB C-terminal tail | AlphaScreen SSBct-PriA binding, biotinylated peptide | inhibition, % at 33 µM | 430,000 tested, 0.6% active | AID 1272365; in the data active = inhibition mostly above about 37%, no sharp cut-off; inactive = mostly below about 20%
Mtb hypoxia inh: Mtb hypoxia fluorescent reporter inhibition. M. tuberculosis hypoxia-regulated fluorescent reporter, fluorescence. 300,000 tested, 0.1% active. fluorescence inhibition, % (test concentration not listed). AID 1159583; in the data active = fluorescence inhibition mostly above about 23%, no sharp cut-off; inactive = mostly below about 17%
SARS 3CLpro inh: SARS-CoV 3CLpro protease inhibition | 290,000 tested, 0.14% active | P0C6X7 | inhibition, % at 6 µM | recombinant SARS-CoV 3CLpro, quenched FRET peptide cleavage; in the data active = inhibition above about 12%
A number is an active result; . = inactive; / = no result given; ! = not active in a repeat. In the library only some 1.3% were active in any assay of this set; here they are far more common.

SMILES | VHR inh abs | CCHF vOTU inh | PriA SSB inh | Mtb hypoxia inh | SARS 3CLpro inh
COc1ccc(-n2ccnc2SCC(=O)Nc2ccc(Cl)cc2)cc1 | / | / | 49.0 | / | /
O=C(NNC(=S)Nc1ccc(Br)cc1)c1ccc(N2CCOCC2)c([N+](=O)[O-])c1 | . | . | . | . | .
Cc1cccc(C(=O)N(Cc2nc3ccccc3c(=O)[nH]2)C2CCCCC2)c1 | 52 | . | . | . | .
Cc1nc2oc(-c3ccccc3)nc2cc1NC(=O)C1CC1 | / | / | . | / | /
Cc1cccc(NC(=O)Cn2c(=O)n(Cc3ccco3)c(=N)c3c4c(sc32)COC(C)(C)C4)c1 | 52 | . | . | / | .
CC1(C)Cc2c(sc3nc4n(c(=O)c23)CCC4)CO1 | . | . | . | . | .
CNc1nn(CC(=O)Nc2ccc(Br)cc2)c(N)c1-c1nc(-c2ccccc2C)no1 | / | / | . | / | /
CN(C)c1ccc(N=Nc2ccccc2Br)cc1 | . | . | 57 | . | .
CCSc1ccc(CC(=O)Nc2nccs2)cc1 | / | / | . | / | /
Cc1nn(Cc2c(F)cccc2Cl)c(C)c1NC(=O)C1CC1 | 50.8 | . | . | . | .
CCOc1ccc(C=Nc2cccc3ncccc23)cc1 | . | . | 77 | . | .
COc1cnc(-c2ccccn2)nc1Oc1ccccc1 | . | . | 64 | . | .
CSc1ccc(/C=N/NC(=O)c2ccc(O)cc2)cc1 | 60 | . | / | / | .
CCOc1cccc2sc(N(CCCN(C)C)C(=O)c3ccc(S(=O)(=O)N(C)Cc4ccccc4)cc3)nc12 | . | . | 38! | . | .
CCOc1ccc(OCCNC(=O)c2ccc(OC)cc2)cc1 | / | / | . | / | /
CCOC(=O)N1CCN(C(=O)Cn2c(=O)n(-c3ccccc3)c(=O)c3oc4ccccc4c32)CC1 | / | / | . | / | /
Cc1c(Cl)ccc2sc(N(CCCn3ccnc3)C(=O)COc3ccccc3)nc12 | / | / | 43 | / | /
COc1ccc2cc(C(=O)N3CC[C@H](Oc4cncc(N(C)C)n4)C3)[nH]c2c1 | / | / | . | / | /
COc1cc(CNC(C)c2ccccc2)cc(Br)c1OCc1ccccc1 (stereo not given) | . | . | . | . | .
Cc1cc(C(=O)N2CCC(c3nnc(-c4ccco4)o3)CC2)no1 | / | / | . | / | /
CCOc1cc(CNc2ccc3cn[nH]c3c2)ccc1OC | . | 59 | . | . | .
COc1ccc(OC)c2sc(N(CCCn3ccnc3)C(=O)COc3ccccc3)nc12 | / | / | 73 | / | /
CC(=O)Nc1ccc(-c2sc(Nc3cccc4ccccc34)n[n+]2-c2ccccc2)cc1 | . | . | 62.9 | / | .
CC(C)(C)c1csc(CN2CCN(C(=O)/C=C/c3ccccc3)CC2)n1 | / | / | . | / | /
Nc1c(C(=O)O)ccc2c1C(=O)c1ccccc1C2=O | . | . | . | . | .
SMILES | VHR inh abs | CCHF vOTU inh | PriA SSB inh | Mtb hypoxia inh | SARS 3CLpro inh
CCN(CC)CCN(C(=O)c1ccc(C(=O)c2ccccc2)cc1)c1nc2c(OC)ccc(OC)c2s1 | / | / | 49 | / | /
O=C(Nc1ccno1)Nc1ccc(Cl)cc1Cl | . | . | . | 58 | .
CC(C)n1nc(C(=O)Oc2cc(Cl)ccc2Cl)c2ccccc2c1=O | . | . | . | . | .
CC1CCN(c2ccc(C(=O)Nc3ccc4c(c3)OCO4)cc2[N+](=O)[O-])CC1 | . | . | 39 | . | .
CC(C)(C)n1nc2c(c1NC(=O)c1c(F)cccc1F)CSC2 | / | / | . | / | /
O=C1ON=C(c2ccccc2)/C1=C/c1ccc(-c2ccccc2[N+](=O)[O-])o1 | . | . | . | . | 15
CN1C[C@@H](NC(=O)C2(c3cccs3)CCCC2)CC1=O | / | / | . | / | /
Cc1ccc(C(=O)C2CCN(CC(=O)NCc3ccc(F)cc3)CC2)cc1 | 53 | . | . | / | .
Cc1cccc(COCC(CC(C)C)N2CCN(C(=O)c3ccc(C(C)(C)C)cc3)CCC2=O)c1 (stereo not given) | . | . | . | . | .
O=C(CN1CCCC(c2nc3ccccc3[nH]2)C1)Nc1ccc(Br)cc1 (stereo not given) | / | / | . | / | /
O=C(CNCc1ccccn1)Nc1cc(S(=O)(=O)N2CCCCC2)ccc1Cl | . | . | 40.5 | . | .
COc1ccc(C(=O)NC(C)c2nnc(SCC(=O)NC3CCCC3)n2C)cc1 (stereo not given) | 53 | . | . | . | .
CC1OC(OC2C(Oc3cc(O)c4c(c3)OC(c3ccc(O)cc3)CC4=O)OC(CO)C(O)C2O)C(O)C(O)C1O (stereo not given) | / | / | / | 84.8! | /
Cc1nn(-c2ccccc2)c(N)c1N=Nc1cccc(S(=O)(=O)N2CCOCC2)c1 | . | . | 47.0! | . | .
COc1ccc(OCC(=O)NC2CCCCCCC2)cc1 | 56 | . | . | . | .
O=C(c1ccco1)[C@@H]1[C@@H]2C(=O)N(c3ccccc3)C(=O)[C@@H]2C2c3ccccc3C=CN21 (stereo not given in full) | . | 96 | . | . | .
Cc1[nH]c2ccccc2c1C(c1cccs1)N1CCC(C)CC1 (stereo not given) | / | / | . | / | /
Cc1ccc2nc(N3CCN(C(=O)c4ccc(F)cc4)CC3)c(C#N)cc2c1 | . | . | . | . | .
O=[N+]([O-])c1ccc(O)c2cccnc12 | . | . | . | . | .
O=S(=O)(c1ccc(Br)s1)N1CCc2cnc(N3CCOCC3)nc2C1 | / | / | . | / | /
O=C(Nc1nc(-c2ccccn2)cs1)c1ccc(-n2cnnn2)cc1 | / | / | . | / | /
Cc1cccc(-n2ccnc2SCC(=O)Nc2ccc([N+](=O)[O-])cc2)c1C | / | / | 51.0 | / | /
COc1ccc(SCC2CCN(C(=O)c3ccc4nsnc4c3)CC2)cc1 | / | / | . | / | /
CS(=O)(=O)c1ccc(CC(=O)N2CCN(c3nc4ccc(OC(F)(F)F)cc4s3)CC2)cc1 | / | / | . | / | /
O=S1(=O)N=C(NN=Cc2ccccn2)c2ccccc21 | / | / | 82 | . | /
SMILES | VHR inh abs | CCHF vOTU inh | PriA SSB inh | Mtb hypoxia inh | SARS 3CLpro inh
CSc1nccc(-c2nn(-c3ccc(Cl)cc3)ccc2=O)n1 | / | / | 53 | / | /
Cc1ccc(OCCCCn2cnc3ccccc32)c(C)c1 | 55 | . | . | . | .
O=c1oc(-c2ccccc2)nc2sc3c(c12)CCC3 | . | . | . | . | .
CC(=O)N1N=C(c2ccc(C)o2)CC1c1cccs1 (stereo not given) | / | / | . | / | /
O=C(O)c1cc2ccccc2cn1 | / | . | 75! | . | /
COc1ccc(OC)c(S(=O)(=O)N(C)CC(=O)N2CCCCC2)c1 | 53 | . | . | . | .
O=C1CC(c2ccccc2F)C2=C(COC2=O)N1 (stereo not given) | . | . | . | . | .
COc1ccc(C(C(=O)NCC2CCCO2)N(C(=O)CNC(=O)c2ccco2)c2cc(C)ccc2C)cc1OC (stereo not given) | 53 | . | . | . | .
CN(C(=O)CSc1ncnc2sc3c(c12)CCC3)C1CCS(=O)(=O)C1 (stereo not given) | / | . | . | 32 | /
O=C(NCCn1nc(-c2cccs2)ccc1=O)Nc1ccc(F)cc1 | / | / | . | / | /
Cc1[nH]c(=O)[nH]c(=O)c1CCc1nnc(SCC(=O)c2ccc(F)cc2)o1 | / | / | . | / | /
Cc1ccc(NCCN(C)C)c2c(=O)c3cc(O)ccc3sc12 | / | . | 62 | / | /
CSc1nn(CC(=O)Nc2ccc(F)c(F)c2)c(N)c1-c1nc(-c2ccc3c(c2)OCO3)no1 | / | / | . | / | /
O=C(NC1CCCCC1)C(c1ccc(Cl)cc1)N(C(=O)c1ccccn1)c1cccnc1 (stereo not given) | 57 | / | / | . | .
OCCn1cccc1 | / | / | . | / | /
CC(=NNc1nc2ccccc2[nH]1)c1ccc2c(c1)OCCO2 | / | / | 42 | . | /
CCCn1nc(C)cc1CN(C)c1ncc2c(=O)n(Cc3ccccc3F)c(=O)[nH]c2n1 | / | / | . | / | /
COc1cccc(C(=O)NNC(=O)c2cccnc2)c1 | 60 | . | . | . | .
N#Cc1c(NC(=O)c2cccc(Cl)c2)sc2c1CCCCC2 | / | / | . | / | /
O=C(NCCCn1ccc2cccnc21)c1cccc(Br)c1 | / | / | . | / | /

Screening data deposited in PubChem BioAssay by several laboratories.
